Source: PubChem BioAssay (National Center for Advancing Translational Sciences (NCATS))
Tau fibril ThT: qHTS for Inhibitors of Tau Fibril Formation, Thioflavin T Binding; AID 1460, 2008; Potency, µM (highest dose often 57.4 µM), most hits filed as inhibitors; recombinant tau K18 P301L, heparin-induced fibrillization, ThT fluorescence; Microtubule-associated protein tau (Homo sapiens), P10636; 2.1% of 270,000 active; note: nearly all actives have a fitted effect of over 55% in size
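Heparin-induced fibrillization of the P301L-mutant K18 repeat-domain fragment of human tau was followed by ThT binding in quantitative high-throughput format.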
Tau fibril FP: qHTS for Inhibitors of Tau Fibril Formation, Fluorescence Polarization | Microtubule-associated protein tau (Homo sapiens), P10636 | K18 P301L tau heparin fibrillization, Alexa594 FP, 6 h | Potency, µM (highest dose often 57.7 µM), most hits filed as inhibitors | 0.39% of 280,000 active | AID 1468, 2008; note: nearly all actives have a fitted effect of over 55% in size
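Read-out: fluorescence polarization of Alexa 594-labeled tau (0.24 uM), 555 nm excitation, 632 nm emission. Mixtures held 15 uM unlabeled K18 P301L, compound and 20 uM heparin, pH 7 acetate buffer, incubated 6 hr at 37 C.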
Tau fluor cs: Counterscreen qHTS for Inhibitors of Tau Fibril Formation, Fluorescence Polarization. Potency, µM (highest dose often 57.7 µM). tau K18 P301L Alexa594 fluorescence, heparin fibrillization. AID 1463, 2008. 0.93% of 280,000 active; note: nearly all actives have a fitted effect of over 55% in size
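Human tau K18 P301L (15 uM unlabeled, 0.24 uM Alexa 594-labeled) in 100 mM sodium acetate pH 7 with 20 uM heparin, 6 hr at 37 C. ThT 30 uM added, 1 hr ambient; Alexa 594 FP and total fluorescence read at 555/632 nm.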
TR SRC2 fluor cs: Total Fluorescence Counterscreen for Inhibitors of the Interaction of Thyroid Hormone Receptor and Steroid Receptor Coregulator 2. TRb/SRC2 Texas Red total fluorescence interference. Potency, µM (series often up to 106 µM). 0.29% of 280,000 active; active = well fitted curve in either direction with a large enough effect; inconclusive = small, poorly fitted or top-dose-only effect
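Human TRb ligand-binding domain at 0.6 uM with 20 nM Texas Red SRC2 peptide in Tris buffer containing 1 uM T3 and 5% DMSO, incubated with compound 5 h at ambient temperature. Total fluorescence (555/632 nm) calculated as parallel + 2 × perpendicular.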
TRb-SRC2 inh: qHTS for Inhibitors of the Interaction of Thyroid Hormone Receptor and Steroid Receptor Coregulator 2; 0.065% of 280,000 active; Potency, µM (series often up to 106 µM), usual class: inhibitors; Thyroid hormone receptor beta (Homo sapiens), P10828; TRbeta-SRC2 peptide binding, fluorescence polarization; receptor liganded with 1 µM T3; note: nearly all actives have a fitted effect of over 50% in size
Target sequence (P10828 whole entry, looked up): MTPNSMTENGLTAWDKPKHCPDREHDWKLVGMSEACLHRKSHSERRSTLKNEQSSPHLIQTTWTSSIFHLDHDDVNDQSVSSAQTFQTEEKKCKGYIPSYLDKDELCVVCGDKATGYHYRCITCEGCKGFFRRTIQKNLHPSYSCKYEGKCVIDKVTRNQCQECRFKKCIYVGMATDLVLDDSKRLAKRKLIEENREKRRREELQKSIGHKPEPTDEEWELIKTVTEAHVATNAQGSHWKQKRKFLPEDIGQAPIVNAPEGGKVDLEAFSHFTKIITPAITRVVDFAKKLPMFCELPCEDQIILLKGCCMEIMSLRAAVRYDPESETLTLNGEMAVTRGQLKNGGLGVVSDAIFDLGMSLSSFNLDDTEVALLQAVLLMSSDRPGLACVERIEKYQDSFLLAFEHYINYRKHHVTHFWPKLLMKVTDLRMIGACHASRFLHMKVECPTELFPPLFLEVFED
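A fluorescence polarization screen tested compounds at multiple concentrations against complex formation between 0.6 uM TRb ligand-binding domain and 20 nM Texas Red SRC2 peptide, with 1 uM T3 present; readout after 5 hr.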
Large screens that a line does not name were inactive; [ ] = another dose, or the depositor's remark. Most compounds without a hit are left out; they make up all but 3.1% or so of the library. Unless noted, calls come from the whole dose curve; as a rule, active = well fitted curve in the direction sought with a large enough effect; inconclusive = small, poorly fitted or top-dose-only effect, or another doubt; inactive = no such curve, though single readings can be large; an effect the other way counts as inactive or inconclusive.

CCC(=O)N1CCN(c2cc(N3CCN(C)CC3)c(F)cc2[N+](=O)[O-])CC1	none
Cc1ccc(-c2nnc(Nc3ccc(Br)cc3)c3ccccc23)cc1S(=O)(=O)N1CCN(C)CC1	Tau fibril FP inconclusive, Tau fluor cs inconclusive
CCOc1ccc(/C=C/C2=Cc3c(sc(NC(=O)CSc4n[nH]c(N)n4)c3C#N)C(C)(C)C2)cc1	Tau fibril ThT 14µM, Tau fluor cs inconclusive
CCOC(=O)c1c(CSc2ccc(C)cc2)oc2ccc(O)cc12	Tau fibril ThT inconclusive, Tau fibril FP 31.6µM, Tau fluor cs inconclusive
O=C(CCNc1ccc(Br)cc1)c1cccc([N+](=O)[O-])c1	Tau fibril ThT inconclusive, Tau fibril FP inconclusive, Tau fluor cs 28µM[quencher]
COc1ccc(NC2=CC(c3ccc(OC)c(OC)c3)N(c3ccc(OC)cc3)C2=O)cc1 (stereo unspecified)	none
CCOc1ccc(NC(=O)CCc2c(C)nc3c(c(C)nn3-c3ccccc3)c2C)cc1	Tau fibril ThT inconclusive
O=CN/C=C/c1cc(O)ccc1O	Tau fibril ThT 25µM, Tau fibril FP inconclusive, Tau fluor cs 28µM[quencher]
COc1cc(OC)c2c(c1C(CCN1CCCC1)c1ccc(N(C)C)cc1)OC(=O)CC2c1ccc(N(C)C)cc1 (stereo unspecified)	none (no result: Tau fibril ThT, Tau fibril FP, Tau fluor cs)
CSc1ccc(CNc2ncc(-c3ccccc3)n2C)cc1	none
C(=N\Nc1nc2ccccc2[nH]1)/c1cccc2cccnc12	Tau fibril ThT 4.47µM, Tau fluor cs inconclusive
C/C(=N\NC(=O)c1cc(-c2cccnc2)nc2ccccc12)c1ccccc1O	TR SRC2 fluor cs 3.2µM[quencher]
C(=N\NC1=Nc2cccc3cccc1c23)/c1cccnc1	Tau fibril ThT 2.82µM
COc1ccc(S(=O)(=O)Cc2ccc(C(=O)NC3CCCCC3)o2)cc1	TR SRC2 fluor cs 5.6µM[quencher]
O=C(/C=C/c1cccnc1)c1cc(F)ccc1O	none
C=CCOC(/C=C/c1ccccc1)C[Si](C)(C)C (stereo unspecified)	none (no result: Tau fibril ThT, Tau fibril FP, Tau fluor cs)
Cc1ccc(C)c(CSC2=NC(C)(C)Nc3ccccc32)c1	Tau fibril ThT inconclusive, Tau fluor cs 11µM[quencher]
CCN(CC)c1ccc(N=Cc2c(C)[nH]c3ccccc23)cc1	Tau fibril ThT 8.91µM, Tau fibril FP inconclusive, Tau fluor cs inconclusive, TR SRC2 fluor cs inconclusive, TRb-SRC2 inh inconclusive
CCC(CC)C(=O)Nc1nnc(SCc2cc(=O)c3ccccc3[nH]2)s1	none
O=C(COc1ccccc1)Nc1nnc(S(=O)(=O)Nc2ccccc2)s1	Tau fibril ThT inconclusive, Tau fluor cs inconclusive, TR SRC2 fluor cs 0.05µM[quencher]
O=C1CCCCC/C1=N/Nc1ccc(OCc2ccccc2)cc1	Tau fibril ThT 11µM, Tau fluor cs inconclusive
Cc1nc(NC(=O)c2ccccc2)sc1-c1csc(NCc2ccccc2)n1	Tau fibril ThT inconclusive, Tau fibril FP inconclusive, Tau fluor cs 13µM[quencher]
Nc1ccc(-c2nc3cc(N)ccc3s2)cc1	Tau fibril ThT 14µM, Tau fluor cs inconclusive
CC/C(C)=N/Nc1nc(-c2cc3cccc(OC)c3oc2=O)cs1	Tau fibril ThT 18µM, Tau fluor cs inconclusive
COc1ccc(/C=C(\C#N)c2nc3ccccc3n2C)c(OC)c1	Tau fibril ThT 14.1µM, Tau fluor cs inconclusive
